Results: PubChem BioAssay (EPA / NIEHS)
Where “and” joins values, the source holds several entries; their conditions need not be identical. Identical values can stand only once. Results filed as inconclusive are left out. Calls of active or inactive are those of the source. The calls were made as follows, unless noted: active = hit-call score of the fitted dose curve at least 0.9, where 1 is the maximum; inactive = score below 0.9.

assay: IUF_NPC2-5_cell_number_120hr: Cell Number Assessment at 120 hours in the Leibniz Research Institute for Environmental Medicine (IUF) Neural Progenitor Cell Migration and Differentiation Assay (NPC2-5) (AID 2284308);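 also: count of Hoechst-stained nuclei in migration zone around plated human neural progenitor spheres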
Method in brief: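 Cell number is taken as all Hoechst-positive nuclei detected in the area into which cells migrate out of the sphere, scored at 120 h and referenced to DMSO solvent control, which was kept at no more than 0.1%.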

Row | SMILES | outcome | AC50
1 | CCOC(=O)CC(SP(=O)(OC)OC)C(=O)OCC (configuration not stated) | inactive | 
2 | CCOP(=S)(OCC)Oc1cc(C)nc(C(C)C)n1 | inactive | 
3 | CCOP(=S)(OCC)SCCSCC | inactive | 
4 | CCOP(=O)(OCC)Oc1cc(C)nc(C(C)C)n1 | inactive | 
5 | CSC1=N[C@@](C)(c2ccccc2)C(=O)N1Nc1ccccc1 | inactive | 
6 | CCOP(=S)(OCC)OC(Cl)C(Cl)(Cl)Cl (configuration not stated) | inactive | 
7 | CN(C)[C@@H]1C(=O)C(C(N)=O)=C(O)[C@@]2(O)C(=O)C3=C(O)c4c(O)cccc4[C@@](C)(O)[C@H]3[C@H](O)[C@@H]12 |  | 72.5 µM (active)
8 | O=[N+]([O-])c1cc(C(F)(F)F)c(Cl)c([N+](=O)[O-])c1Nc1ncc(C(F)(F)F)cc1Cl |  | 1.1 µM (active)
9 | C[N+]1(C)CCCCC1 | inactive | 
10 | CON=C(C(=O)OC)c1ccccc1CON=C(C)c1cccc(C(F)(F)F)c1 | inactive | 
11 | COP(=O)(NC(C)=O)SC (configuration not stated) | inactive | 
12 | CC(=NC#N)N(C)Cc1ccc(Cl)nc1 | inactive | 
13 | CCOP(=S)(Oc1cnc(C(C)(C)C)nc1)OC(C)C (configuration not stated) | inactive | 
14 | CCCCSP(=O)(SCCCC)SCCCC | inactive | 
15 | COP(=O)(OC)OC(Br)C(Cl)(Cl)Br (configuration not stated) |  | 25.7 µM (active)
16 | C=C(C)[C@H]1Cc2c(ccc3c2O[C@@H]2COc4cc(OC)c(OC)cc4[C@@H]2C3=O)O1 |  | 0.00141 µM (active)
17 | CN1COCN(Cc2cnc(Cl)s2)C1=N[N+](=O)[O-] | inactive | 
18 | COP(=O)(OC)C(O)C(Cl)(Cl)Cl (configuration not stated) | inactive | 
19 | CCCSP(=O)(OCC)SCCC | inactive | 
20 | CC1=NNC(=O)N(/N=C/c2cccnc2)C1 | inactive | 
21 | CC[C@H](C)[C@H]1O[C@]2(C=C[C@@H]1C)C[C@@H]1C[C@@H](C/C=C(\C)[C@@H](O[C@H]3C[C@H](OC)[C@@H](O[C@H]4C[C@H](OC)[C@@H](NC)[C@H](C)O4)[C@H](C)O3)[C@@H](C)/C=C/C=C3\CO[C@@H]4[C@H](O)C(C)=C[C@@H](C(=O)O1)[C@]34O)O2 |  | 836 nM (active) and 2 µM (active)
22 | CC(C)N(C(=O)SCC(Cl)=C(Cl)Cl)C(C)C | inactive | 
23 | S=C1NCCN1 | inactive | 
24 | CCOP(=O)(NC(C)C)Oc1ccc(SC)c(C)c1 (configuration not stated) | inactive | 

assay: VALA_TUBHUV_Agonist_CellCount: Viability Assessment in the VALA Sciences human Umbilical Vein Endothelial Tubule Formation (TUBHUV) Agonism Assay (AID 2284309; active = hit-call score of the fitted dose curve at least 0.9, where 1 is the maximum)
Method: VALA_TUBHUV_Agonist is a cell-based, multiplexed assay that uses human umbilical vein endothelial cells (HUVEC). Measurements were taken 72 hours after chemical dosing in a 96-well plate.VALA_TUBHUV_Agonist_CellCount is the one of two assay components measured from the VALA_TUBHUV_Agonist assay. It is designed to make measurements of viability, a form of viability reporter, as detected with fluorescence intensity signals by HCS Fluorescent Imaging technology. Data from the assay component VALA_TUBHUV_Agonist_CellCount was analyzed at the endpoint, VALA_TUBHUV_Agonist_CellCount, in the positive analysis fitting direction relative to DMSO as the negative control and baseline of activity. Using a type of viability reporter, loss-of-signal activity can be used to understand viability. To generalize the intended target to other relatable targets, this assay endpoint is annotated to the cell cycle intended target family, where the subfamily is cell count.
[…]

Row | SMILES | outcome
25 | CN(C)[C@@H]1C(=O)C(C(N)=O)=C(O)[C@@]2(O)C(=O)C3=C(O)c4c(O)cccc4[C@@](C)(O)[C@H]3[C@H](O)[C@@H]12 | inactive
26 | O=[N+]([O-])c1cc(C(F)(F)F)c(Cl)c([N+](=O)[O-])c1Nc1ncc(C(F)(F)F)cc1Cl | inactive
27 | CC1=NNC(=O)N(/N=C/c2cccnc2)C1 | inactive
